The campaign covered roughly 52,000 compounds. About 4,300 (8.3%) were called active. Shown is part of a subset that was picked to be rich in actives. Unmarked numbers belong to inactive results. Cut-off read from the data, not from the text of the source: active = survival mostly below about 52% (no sharp cut-off); inactive = mostly above about 56%.
system: DeltatarO mutant; assay: growth inhibition of S. aureus wild type versus tarO mutant, primary screen, teichoic acid synthesis inhibitors, RN4220, OD600 (AID 463173); conditions: OD600, 18 h, active compounds read low, screened at 18.75 µg/mL (by protocol)

Compound	survival
Cc1cc2[nH]c(=O)c(=O)[nH]c2cc1S(=O)(=O)NCc1ccc(F)cc1	112%
COc1ccccc1CNC(=O)CCCn1c(=O)c2cccn2c2ccccc21	76%
CCCCN(C)C(=O)CN1C(=O)CCn2nc(-c3cn(C)c4ccccc34)cc21	117%
COc1ccccc1C(=O)Nc1c(C(=O)c2ccccc2)oc2ccccc12	-1% (active)
CCc1ccc2c(c1)c(=O)c(C(=O)c1ccc(C)cc1)cn2CC(=O)Nc1ccc2c(c1)OCCO2	61%
CCOC(=O)c1sc(N/C=C(\C#N)c2nc3cc(Cl)ccc3o2)c(C#N)c1C	81%
Cc1ccc2nc(C)cc(C(=O)O)c2c1	99%
COc1ccccc1CNC(=O)CCCn1c(=O)c2ccccc2n(CC(=O)Nc2c(C)cc(C)cc2C)c1=O	166%
Cc1cccc(CC2C(=O)Nc3ccccc32)c1 (configuration not stated)	87%
COc1cc(NS(=O)(=O)c2ccc3oc(=O)c4ncn(C)c4c3c2)cc(OC)c1	126%
Cc1nc(-c2ccc(S(=O)(=O)N(C)Cc3ccccc3)cc2)co1	95%
CCCn1c(CCC(=O)Nc2ccccc2OC)nc2cccnc21	88%
CCOC(=O)c1ccc(N2C(=O)c3n[nH]c(-c4cccs4)c3C2c2cccc(O)c2)cc1 (configuration not stated)	-5% (active)
CC(C)(C)NC(=S)Nc1ccc2nccnc2c1	65%
N#CCCCn1c(=O)oc2ccccc21	100%
CCOc1ccc(C(=O)Nc2cccc(-c3nc4cc(Cl)cc(Cl)c4o3)c2)cc1	84%
Cc1ccc(/C=C/C(=O)Nc2ccccc2C(N)=O)o1	64%
COc1ccc(-c2nc(C)c(CCNC(=O)C(=O)Nc3ccccc3F)s2)cc1	115%
CCc1ccccc1NC(c1nnc(-c2cccc(F)c2)o1)c1ccc(F)cc1Cl (configuration not stated)	96%
COc1ccc(OCC(=O)NC2CC(=O)N(c3cccc(OC)c3)C2)cc1 (configuration not stated)	0% (active)
Cc1nn2c(C)c(C(=O)NCCc3ccccc3)cnc2c1-c1ccccc1	81%
CCOc1ccc(NC(=O)c2oc3ccccc3c2NC(=O)c2ccc(OC)cc2OC)cc1	51%
Cc1ccc(C(=O)NCCSc2c(C)[nH]c3ccccc23)cc1C	55%

Compound	survival
Cc1ccc(N2CCN(C(=O)c3cc(S(=O)(=O)N4CCCCC4)c[nH]3)CC2)c(C)c1	102%
COc1cccc(CC(=O)Nc2ccc(-c3nc4ccccc4s3)cc2)c1	0% (active)
Cc1ccc2c(c1)N(CC(=O)NCCc1ccccc1)C(=O)CO2	45%
CCOc1ccc(CNC(=O)c2ccc(NC(=O)N3CCCCc4ccccc43)cc2)cc1OC	73%
C#CCSc1nc2sc3c(c2c(=O)n1Cc1ccccc1)CCCC3	33% (active)
CC(C)CC(=O)Nc1nnc(S(=O)(=O)N2c3ccccc3CC2C)s1 (configuration not stated)	75%
CCC(C)NC(=O)Cn1c(=O)ccc2cc(S(=O)(=O)N3CCCC3)ccc21 (configuration not stated)	37% (active)
Cc1cccc(C)c1-n1ncc(C(=O)N2CCN(c3ncccn3)CC2)c1C1CCN(C(=O)OC(C)(C)C)CC1	95%
Cc1ccc(OCCOCCn2c(-c3ccc(Cl)cc3)nc3ccccc3c2=O)cc1	39% (active)
Cc1cc(C)c(/C=C/c2onc(C)c2S(=O)(=O)N2CCC(C(=O)NCCc3ccccc3)CC2)c(C)c1	94%
O=C(NCc1ccccc1)c1ccc2c(c1)nc1n2CCOC1	84%
COC(=O)c1c(NC(=O)c2cccc(OC)c2)sc2c1CCC(C(C)(C)C)C2 (configuration not stated)	43% (active)
Cc1ccc(CNC(=O)Cc2c(C(=O)O)c(C)cn2C)cc1	89%
Cc1csc2nc(COc3cccc(NC(=O)c4ccccc4F)c3)cc(=O)n12	123%
CCS(=O)(=O)N1CCc2cc(C(=O)NCCc3ccc(OC)c(OC)c3)ccc21	69%
COC(=O)c1ccc(CSc2nc3c([nH]c4ccccc43)c(=O)n2-c2cc(C)cc(C)c2)o1	8% (active)
COc1cccc(-n2c(-c3ccc(Cl)cc3)cc3c2CC(C)(C)CC3=O)c1	35% (active)
Cn1c(=O)c2c(-c3ccccc3Br)n(Cc3ccccc3)cc2n(C)c1=O	88%
O=C(Nc1ccc2nn(-c3ccccc3)nc2c1)c1ccccc1	97%
COc1ccc(C(=O)COC(=O)CCCC(=O)Nc2cc(C(F)(F)F)ccc2Cl)cc1	53%
CCOC(=O)c1cc(-c2ccccc2)n(CCC(=O)NCCc2ccc(C)cc2)c1C	71%
CCOc1ccc(NC(=O)c2cc(S(=O)(=O)N3CCOCC3)ccc2F)cc1	89%
O=c1[nH]c2ccc(NCc3ccc(-c4ccccc4)o3)cc2[nH]1	86%

Compound	survival
COc1ccccc1N1CCN(C(=O)c2cc(S(=O)(=O)N3CCC(C)CC3)cn2C)CC1	32% (active)
COCCOC(=O)Cn1nnc2sc(-c3ccccc3)cc2c1=O	65%
COCC(=O)Nc1cccc(-c2nc3cccnc3s2)c1	68%
CCS(=O)(=O)NCCc1sc2nc(-c3ccc(OC)cc3)nn2c1C	72%
Cc1cc(C)n(-c2nc3ccccc3nc2N2CCN(c3cccc(C(F)(F)F)c3)CC2)n1	91%
Cc1cc(C)n(-c2nc3ccccc3nc2Nc2cccc(C)c2C)n1	21% (active)
CCOC(=O)Cn1c(=O)n(CC2CCCO2)c2nc(-c3cccc(C)c3)nc(C(N)=O)c21 (configuration not stated)	79%
Cc1ccc(S(=O)(=O)c2nc(-c3ccc(Cl)cc3)oc2N2CCCCCC2)cc1	36% (active)
Cc1ccc(NC(=O)C(Cc2ccccc2)n2cccc2)cc1 (configuration not stated)	76%
CC(=O)N1CCCC1c1nc2ccccc2n1Cc1ccccc1C (configuration not stated)	69%
COC(=O)c1c(-c2cccs2)csc1NC(=O)COc1ccccc1	78%
COc1cccc(-c2cc(C(F)(F)F)n3nc(C)c(-c4ccccc4)c3n2)c1	79%
Oc1ccc2ccccc2c1/C=N/c1nccs1	81%
Cc1cc(C)cc(C(=O)Nc2ccc(-c3nc4ncccc4o3)cc2)c1	56%
COc1cccc(Nc2nc(-c3ccccc3)c3cc(C)ccc3n2)c1	12% (active)
CCN(Cc1ccccc1)C(=O)Cn1c(=O)n(-c2cccc(C)c2)c(=O)c2c1c1cc(OC)ccc1n2C	59%
O=C(Nc1nc2c(F)cccc2s1)c1ccc(S(=O)(=O)N2CCCc3ccccc32)cc1	102%
Cc1ccc(-c2c(C(=O)NCCc3ccc(Cl)cc3)oc(=O)c3ccccc23)cc1	51%
O=C(c1cccc(F)c1)N1CCN(C(=O)c2cccc3ccccc23)CC1	92%
O=[N+]([O-])c1ccc(O)c(-c2ccnc3cc(-c4ccccc4)nn23)c1	20% (active)
Cc1ccc(CCNC(=O)Cn2ncc3c([nH]c4ccc(C)cc43)c2=O)cc1	119%
c1ccc(NCc2ccncc2)cc1	83%
NNC1=NC2CS(=O)(=O)CC2S1 (configuration not stated)	56%

Compound	survival
COc1cc2ncc3c(-c4ccccc4)nn(-c4ccc(C)cc4)c3c2cc1OC	47% (active)
O=C(Nc1ccc2oc(-c3ccc4ccccc4c3)nc2c1)c1cccc(Cl)c1Cl	63%
COc1ccc(Cl)cc1NC(=O)c1sc2nc3n(c(=O)c2c1C)CCC3	76%
O=C1C2C3c4ccccc4C(c4ccccc43)C2C(=O)N1C(CO)(CO)CO (configuration not stated)	102%
COc1ccc(-c2cc(C(F)F)nc(-n3nc(C)cc3C)n2)cc1	91%
CCc1cccc(NC(=O)COc2cc(=O)n(CC)c3ccccc23)c1	115%
CCSc1nnc(C2CCCN(CC(=O)NC3CCCCC3C)C2)n1CC (configuration not stated)	74%
COC(=O)c1ccc(NC(=O)C(=O)NCCc2sc3nc(-c4ccc(OC)cc4)nn3c2C)cc1	83%
CCc1cnc2c(c1SCC(=O)NCc1ccc(C)cc1)c(=O)n(C)c(=O)n2C	70%
COc1ccc(C(=O)Nc2ccccc2C(=O)Nc2ccccn2)cc1	94%
Cc1ccc(C(=O)COC(=O)c2cccc(NC(=O)c3ccc(Cl)cc3Cl)c2)cc1	61%
COc1ccc(C)cc1NC(=O)CC(=O)Nc1ccc2nc3n(c(=O)c2c1)CCCCC3	89%
Cc1ccc2oc(C(=O)Nc3ccc(S(=O)(=O)Nc4onc(C)c4C)cc3)cc(=O)c2c1	71%
Cc1ccc(-n2ncc(C(=O)Nc3ccc4c(c3)OCO4)c2C2CCN(C(=O)OC(C)(C)C)CC2)cc1	79%
CCCCn1c(=N)c(C(=O)NC2CCCCC2)cc2c(=O)n3cccc(C)c3nc21	62%
CC1=C(C(=O)OC2CCCCCC2)C(c2ccc(Cl)cc2Cl)CC(=O)N1 (configuration not stated)	81%
CCN(C(=O)c1cc2c(=O)oc3ccc(C)cc3c2s1)c1ccccc1C	63%
CCOC(=O)c1c(NC(=O)c2cc(=O)c3c(C)cc(C)cc3o2)sc2c1CCC2	61%
O=C1CNC(=O)N1Cc1ccc(F)cc1	108%
Cc1c(C(=O)OCCOc2ccccc2)[nH]c2c1C(=O)CC(c1ccc(C(C)(C)C)cc1)C2 (configuration not stated)	70%
Cc1cccc(Cn2cc(S(=O)(=O)c3ccccc3)c(=O)c3cc(F)c(N4CCOCC4)cc32)c1	72%
Cc1cccc(NC(=O)c2sc3cccc(Cl)c3c2Cl)c1	11% (active)
CCC(Sc1nnc2c3ccccc3n(CC)c2n1)C(=O)Nc1ccc(NC(C)=O)cc1 (configuration not stated)	104%
